Our source for the AC50 and outcome values is PubChem BioAssay (EPA / NIEHS).

Each structure is given as a SMILES string. “And” between values parts separate entries of the source, which are not always exact repeats. Equal entries are not always repeated. Inconclusive results are not listed. Some structures have more than one record in an assay (separate samples or runs), and their calls can disagree. The source made the active and inactive calls. Rule for the calls, unless noted: active = hit-call score of the fitted dose curve at least 0.9, where 1 is the maximum; inactive = score below 0.9.

Read-out in experiment [1]: Monocyte Chemoattractant Protein-1 (MCP1), CCL2 (gene 6347)
Put plainly: BSK_SAg_MCP1: BioMAP Diversity Plus: SAg Assay for Monocyte Chemoattractant Protein-1 (MCP1) Biomarker Activity (AID 2283090). Conditions: primary human HUVEC with PBMC; actives raise or lower the signal. A digest of the protocol: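 MCP-1 levels in the endothelial–PBMC SAg co-culture were quantified by ELISA at 24 h post-dosing; both increases and decreases versus DMSO scored. Cytotoxicity monitored by SRB total protein in parallel cultures.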

Read-out in experiment [2]: E-selectin (Homo sapiens) (UniProt P16581)
Put plainly: BSK_SAg_Eselectin: BioMAP Diversity Plus: SAg Assay for Eselectin Biomarker Activity (AID 2283091). Conditions: primary human HUVEC with PBMC; actives raise or lower the signal. A digest of the protocol:
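Human umbilical vein endothelial cells co-cultured with peripheral blood mononuclear cells, SAg system. E-selectin is measured by ELISA 24 h after dosing and fitted bidirectionally against DMSO. Cytotoxicity is checked by SRB staining of parallel cultures.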

Read-out in experiment [3]: Monokine induced gamma interferon (MIG), CXCL9 (gene 4283)
Put plainly: BSK_SAg_MIG: BioMAP Diversity Plus: SAg Assay for Monokine induced gamma interferon (MIG) Biomarker Activity (AID 2283092). The settings on record: primary human HUVEC with PBMC; actives raise or lower the signal. A digest of the protocol:
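Endothelial cells and PBMC were co-cultured, exposed to test chemicals, and sampled 24 h later. MIG was measured by ELISA, and responses were fitted in both directions relative to DMSO.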

Experiment [4] is described as follows: BSK_SAg_PBMCCytotoxicity: PBMC Cytotoxicity Assessment in the BioMAP Diversity Plus: SAg Assay (AID 2283093).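 For AC50: PBMC superantigen activated with SEB plus TSST-1 one hour after compound addition.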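 Note: PBMC viability measured as Alamar Blue reduction fluorescence at 546/580 nm; fitted both ways against DMSO so a hit may be loss or gain of signal.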 Conditions: primary human HUVEC with PBMC. The procedure, abridged: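 HUVEC/PBMC co-culture; PBMC exposed to chemical 1 h before SEB and TSST-1 activation (20 ng/mL each), incubated 90 h, then Alamar Blue 6 h, fluorescence 546/580 nm. Bidirectional fit versus DMSO baseline.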

Read-out in experiment [5]: Interleukin-8 (IL8), CXCL8 (gene 3576)
Put plainly: BSK_SAg_IL8: BioMAP Diversity Plus: SAg Assay for Interleukin-8 (IL8) Biomarker Activity (AID 2283094). Conditions: primary human HUVEC with PBMC; actives raise or lower the signal. A digest of the protocol: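 ELISA read-out of IL-8 in a primary human vascular co-culture (umbilical vein endothelium plus PBMC), taken 24 h after compound addition. Values derive from bidirectional fits against DMSO negative controls.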

Experiment [6] in a line: BSK_SAg_Proliferation: Cell Proliferation Assessment in the BioMAP Diversity Plus: SAg Assay (AID 2283095).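 Note: relative cell number as total protein by SRB absorbance in sub-confluent culture.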 The settings on record: primary human HUVEC with PBMC. A digest of the protocol: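 Cells (endothelium plus PBMC, human primary) were dosed with chemical, cultured 96 h, fixed in 10% TCA and stained with 0.1% SRB. Absorbance at 560 nm gave relative protein, fitted bidirectionally relative to DMSO.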

Experiment [7] is described as follows: BSK_SAg_SRB: Viability Assessment in the BioMAP Diversity Plus: SAg Assay (AID 2283096).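 Note: cells read one day after compound addition; hits may be either gain or loss of signal compared with DMSO.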 Conditions: primary human HUVEC with PBMC. A digest of the protocol: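 Human umbilical vein endothelial cells co-cultured with PBMC, read 24 h after compound dosing. Total protein measured by sulforhodamine B staining (0.1% SRB after 10% TCA fixation, absorbance 560 nm); bidirectional fit versus DMSO baseline.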

The target of experiment [8] is human CYP19A1, CYP19A1 (gene 1588) (UniProt P11511). As to the kind of experiment: NVS_ADME_hCYP19A1: NovaScreen (NVS) CYP450-related Enzyme Activity (ADME) Assay for human CYP19A1 (AID 2283098; active = hit-call score of the fitted dose curve at least 0.9, where 1 is the maximum). The procedure, abridged: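 Recombinant enzyme in a cell-free format, read 0.5 h after dosing by fluorescence from a fluorogenic substrate. Loss of signal was fitted against acetonitrile as baseline. Primary screen in duplicate at 10 uM, actives then tested in concentration series.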

The target of experiment [9] is human CYP1A1, CYP1A1 (gene 1543) (UniProt P04798). Put plainly: NVS_ADME_hCYP1A1: NovaScreen (NVS) CYP450-related Enzyme Activity (ADME) Assay for human CYP1A1 (AID 2283100; active = hit-call score of the fitted dose curve at least 0.9, where 1 is the maximum). The procedure, abridged:
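Recombinant CYP1A1 with a fluorogenic substrate, cell-free, read 1 h after dosing; acetonitrile as negative control. Single-concentration screen at 10 uM in duplicate, then concentration-response up to 20 uM for chemicals meeting ~30% inhibition threshold.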

E-selectin (Homo sapiens), sequence (P16581 whole entry, looked up): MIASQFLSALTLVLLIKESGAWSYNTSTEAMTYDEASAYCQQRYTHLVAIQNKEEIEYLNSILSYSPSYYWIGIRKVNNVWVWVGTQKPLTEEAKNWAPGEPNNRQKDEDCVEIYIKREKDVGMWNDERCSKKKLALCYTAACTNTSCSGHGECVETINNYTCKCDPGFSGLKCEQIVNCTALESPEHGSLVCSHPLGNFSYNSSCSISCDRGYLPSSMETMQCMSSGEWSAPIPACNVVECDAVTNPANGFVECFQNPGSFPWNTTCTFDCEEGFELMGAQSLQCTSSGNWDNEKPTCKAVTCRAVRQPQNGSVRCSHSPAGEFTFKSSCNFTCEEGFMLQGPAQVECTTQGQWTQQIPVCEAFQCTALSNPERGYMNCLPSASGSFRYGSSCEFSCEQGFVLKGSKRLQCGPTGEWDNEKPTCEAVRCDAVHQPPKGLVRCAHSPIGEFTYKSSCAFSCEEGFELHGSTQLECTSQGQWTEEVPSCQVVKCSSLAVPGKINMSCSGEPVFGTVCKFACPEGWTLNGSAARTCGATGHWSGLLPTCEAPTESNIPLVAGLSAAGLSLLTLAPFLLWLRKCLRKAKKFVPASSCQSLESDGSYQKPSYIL
human CYP1A1, CYP1A1 (gene 1543), sequence (P04798 whole entry, looked up): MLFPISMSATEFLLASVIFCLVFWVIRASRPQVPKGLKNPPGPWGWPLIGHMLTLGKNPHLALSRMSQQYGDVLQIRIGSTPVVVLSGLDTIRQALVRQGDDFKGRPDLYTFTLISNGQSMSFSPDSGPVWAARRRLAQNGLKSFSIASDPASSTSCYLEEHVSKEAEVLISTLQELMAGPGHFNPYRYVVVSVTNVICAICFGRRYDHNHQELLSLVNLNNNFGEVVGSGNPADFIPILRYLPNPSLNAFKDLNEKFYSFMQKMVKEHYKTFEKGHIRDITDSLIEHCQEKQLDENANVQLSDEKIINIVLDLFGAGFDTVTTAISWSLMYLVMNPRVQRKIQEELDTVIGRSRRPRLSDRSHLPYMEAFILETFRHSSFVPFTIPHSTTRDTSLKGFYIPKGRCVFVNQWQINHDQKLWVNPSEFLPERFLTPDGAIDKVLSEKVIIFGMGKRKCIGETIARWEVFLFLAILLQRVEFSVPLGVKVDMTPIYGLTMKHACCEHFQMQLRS
human CYP19A1, CYP19A1 (gene 1588), sequence (P11511 whole entry, looked up): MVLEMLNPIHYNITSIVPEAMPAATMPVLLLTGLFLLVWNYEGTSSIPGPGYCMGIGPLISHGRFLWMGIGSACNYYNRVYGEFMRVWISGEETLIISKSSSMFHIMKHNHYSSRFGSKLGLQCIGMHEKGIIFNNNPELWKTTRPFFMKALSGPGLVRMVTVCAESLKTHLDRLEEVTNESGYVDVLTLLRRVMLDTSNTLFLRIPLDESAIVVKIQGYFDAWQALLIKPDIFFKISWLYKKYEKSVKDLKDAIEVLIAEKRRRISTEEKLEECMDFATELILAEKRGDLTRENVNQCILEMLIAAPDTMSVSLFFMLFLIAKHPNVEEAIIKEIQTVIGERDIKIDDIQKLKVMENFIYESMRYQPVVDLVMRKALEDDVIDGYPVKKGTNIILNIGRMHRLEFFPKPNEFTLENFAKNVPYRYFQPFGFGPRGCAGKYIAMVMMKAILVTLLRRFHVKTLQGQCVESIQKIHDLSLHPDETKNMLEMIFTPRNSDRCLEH

For `C=CCC1=C(C)[C@@H](OC(=O)[C@@H]2[C@@H](C=C(C)C)C2(C)C)CC1=O`, the AC50 (commonly the concentration at which the activity in the assay is half-maximal) in experiment [1] is 33.2 µM (active); in experiment [2], 27.4 µM (active); in experiment [3] it was 38.9 µM (active); in [4], 32.4 µM (active); in [5] it was 25.3 µM (active); in experiment [6], 33.8 µM (active). Moreover, the AC50 in experiment [7] was 29.2 µM (active).

With `CC(C)C1(C)N=C(c2nc3ccccc3cc2C(=O)O)NC1=O` (stereo not given), the outcome in experiment [1], in experiment [2], in [3], in [4], in experiment [5] and in [6] was inactive. In [7], the outcome was inactive.

Take `COC(=O)C(C)Oc1ccc(Oc2ccc(Cl)cc2Cl)cc1` (stereo not given): in experiment [1], the AC50 is 20 µM (active). For the same compound, the outcome in experiment [1], in [2], in [3], in experiment [4], in experiment [5] and in experiment [6] was inactive. The result in experiment [7] was inactive.

`COC(=O)C=C(C)OP(=O)(OC)OC`: the result in [1], in [2], in experiment [3], in experiment [4], in experiment [5] and in experiment [6] was inactive. In experiment [7], the outcome was inactive.

For the compound `CCCCOC(=O)c1ccccc1C(=O)OCCCC`, the result in experiment [1], in experiment [2], in [3], in experiment [4], in experiment [5] and in [7] was inactive. The compound was called inactive in experiment [8] and in experiment [9]. For the same compound, the AC50 in experiment [2] is 20 µM (active); in [6], 29.2 µM (active) and 31.4 µM (active).

Take `COC(=O)c1ccccc1C(=O)OC`: the result in experiment [1], in experiment [2], in experiment [3], in experiment [4], in [5] and in experiment [6] was inactive. The result in experiment [7] was inactive.

With `CCCN(CCC)c1c([N+](=O)[O-])cc(S(N)(=O)=O)cc1[N+](=O)[O-]`, the concentration at half-maximal activity (AC50) in experiment [1] is 34.8 µM (active) [middle of 4 runs]; in experiment [2], 33.1 µM (active) and 31.4 µM (active) and 30 µM (active); in experiment [3], 39.5 µM (active) [middle of 4 runs]; in [4] it was 30.7 µM (active) [middle of 4 runs]; in experiment [5] it was 39.7 µM (active) [middle of 4 runs]; in experiment [6], 30.2 µM (active) [middle of 4 runs]. Further, the half-maximal activity concentration (AC50) in experiment [7] is 32.3 µM (active) [middle of 4 runs].

In the case of `CCON=C(CC)C1=C(O)CC(c2c(C)cc(C)cc2C)CC1=O` (stereo not given), the result in experiment [1], in experiment [2], in experiment [3], in experiment [4], in experiment [5] and in experiment [6] was inactive. The result in [7] was inactive.

Consider `Cc1cc(Cl)ccc1OCC(=O)O`, for which the outcome in experiment [1], in experiment [2], in experiment [3], in experiment [4], in experiment [5] and in experiment [6] was inactive. Further, the result in experiment [7] was inactive.

Take `CCCCNC(=O)OCC#CI`: the concentration at half-maximal activity (AC50) is 29.2 µM (active) and 26.1 µM (active) in experiment [1]; 25 µM (active) and 22.7 µM (active) in experiment [2]; 35.1 µM (active) and 36.5 µM (active) in experiment [3]; 7.02 µM (active) and 7.09 µM (active) in [4]; 22.1 µM (active) and 14.7 µM (active) in [5]; 2.71 µM (active) and 2.68 µM (active) in experiment [6]. For the same compound, in [7], the concentration at half-maximal activity (AC50) was 28.6 µM (active).

In the case of `Fc1ccc(Oc2ccnc3cc(Cl)cc(Cl)c23)cc1`, the AC50 in experiment [1] is 28.2 µM (active); in experiment [2], 20.5 µM (active); in [3], 30.6 µM (active); in [4], 31.4 µM (active); in [5], 15.9 µM (active); in [6] it was 22.7 µM (active). The AC50 in [7] is 25.5 µM (active).

For the compound `O=C(O)COc1nc(Cl)c(Cl)cc1Cl`, the outcome in experiment [1], in experiment [2], in experiment [3], in experiment [4], in [5] and in experiment [6] was inactive. For the same compound, the outcome in [7] was inactive.

Take `CCNc1nc(Cl)nc(NCC)n1`: the result in [1], in [2], in experiment [3], in experiment [4], in experiment [5] and in [6] was inactive. Besides, the outcome in [7] and in experiment [9] was inactive.

Turning to `CCNc1nc(Cl)nc(NC(C)C)n1`, the outcome in [1], in experiment [3], in experiment [4], in [5], in experiment [6] and in [7] was inactive. The call in experiment [8] and in experiment [9] was inactive. Besides, the AC50 in experiment [2] is 13.9 µM (active).
